Measured values: PubChem BioAssay

assay: growth suppression of yeast trafficking mutant, preliminary HTS, modulators of trafficking downstream of Golgi apparatus project, 1536-format plate, OD 615 nm (AID 637); conditions: yeast transport mutant growth, absorbance 615 nm, 18 h; stronger effect = higher value; in the data active means inhibition above about 30%; inactive means the rest

inhibition, inactive:
COC(=O)CCn1nnc(-c2ccc(C)cc2)n1 -2.91%
COC(=O)CCC(=O)CN 5.67%
O=C(Nc1ccc(N2CCCC2)cc1)c1cccc(F)c1 -0.82%
Cc1nc(-c2coc3cc(OCC(=O)O)ccc3c2=O)cs1 -7.64%
CCN1CCc2c(C#N)c(N3CCCCC3)nc(NCc3ccccc3)c2C1 16.6%
Cc1ccc(S(=O)(=O)N2CCCN(S(=O)(=O)C3CCS(=O)(=O)C3)CC2)cc1 (stereo not given) 1.09%
COc1nc(NCCc2ccc(OC)c(OC)c2)nc(NC(C)(C)CO)n1 -1.31%
O=C(O)c1cc(-c2ccccc2)nc2ccccc12 4.83%
Cc1nc2ccc(C(=O)O)cc2c2c1CC(C)S2 (stereo not given) 0.55%
COC(=O)c1ccc(COC(=O)c2c(C)nn(Cc3ccccc3Cl)c2Cl)o1 3.82%
CSc1nnc(-c2cnccn2)n1Cc1ccccc1 0.73%
COCCNC(=O)C(c1ccc(C)o1)N(Cc1cccs1)C(=O)c1snc(C(N)=O)c1N (stereo not given) 12.7%
COc1ccc(CCNC(=O)CSCc2n[nH]c(=O)[nH]2)cc1OC 0%
CCCOc1cccc(C(=O)Nc2cc(NC(=O)c3ccco3)ccc2OC)c1 -2.55%
Cc1cc(S(=O)(=O)N2CCN(c3ccccc3C)CC2)ccc1F 4.59%
O=S(=O)(c1ccc(Br)s1)N1CCN(c2ccccc2)CC1 -3.27%
O=C(CSCc1ccc(F)cc1)NC1CCCC1 4.1%
Cc1cc(NCC2CCCO2)n2c(nc3ccccc32)c1C#N (stereo not given) 1.61%
Cc1nc(NC2=NCN(CCCN3CCOCC3)CN2)nc2c(C)cccc12 0.16%
Cc1nnc(NC(=O)CCC(=O)N2CCC(C)CC2)s1 1.64%
CCC(=O)Nc1ccc(NC(=O)c2ccccn2)cn1 -8%
Cc1cccc(N2CCN(C(=O)C3CCCN(S(=O)(=O)c4c(C)noc4C)C3)CC2)c1C (stereo not given) 0.83%
CCOC(=O)C1CCCN(CC(=O)NC2CC2)C1 (stereo not given) -2.91%
Cc1ccc(C)c(N(CC(=O)NC2CCCC2)C(=O)CCCC(=O)Nc2ccccn2)c1 -2.95%
O=C1C2ON(c3ccc(Cl)cc3)C(c3ccco3)C2C(=O)N1c1ccccc1 (stereo not given) -3.61%
CC1=Nn2c(nnc2-c2ccccc2)SC1 0%
O=C(NCCN1CCOCC1)C1CCC(=O)N1Cc1ccccc1Cl (stereo not given) -1.48%
C=CCNC(=O)C1CC(=O)N(c2ccc(OCC(=O)Nc3ccc(OC)cc3)cc2)C1 (stereo not given) -0.18%
Cc1ccccc1-n1c(SCc2c(C)noc2C)nnc1-c1ccncc1 -2%
c1cc2c(cc1Nc1nc(-c3ccc4c(c3)OCO4)cs1)OCCO2 -10%
CC(=O)OC1CSc2nc3ccccc3n2C1 (stereo not given) 3.45%
CCOC(=O)c1cc(-c2ccccc2)sc1N -2%
CC1(C)CC(=O)C2=C(C1)NC(=O)CC2C(=O)NCc1ccc(F)cc1 (stereo not given) 1.64%
Cc1ccc2nc(-c3ccc4c(c3)OCCO4)cc(C(=O)O)c2c1 -6%
Cn1nc(-c2ccc(N3CCCCC3)c(NC(=O)c3ccco3)c2)c2ccccc2c1=O 4.35%
Cc1[nH]nc2c1C(=O)CCC2 -0.18%
COc1cc(C(=O)N(C)c2nnc(-c3cccnc3)s2)cc(OC)c1OC 17.4%
Cc1noc(C)c1CSc1nc2ccccc2s1 -4.1%
O=S1(=O)CCC(N=Cc2cc(Br)ccc2O)C1 (stereo not given) 2.26%
CC(C)(C)C1=Nn2c(nnc2-c2n[nH]c3c2CCC3)SC1 4.68%
